Legend:
Assay in all cases: PBM binding z-score (relative to random genomic background probes); higher = stronger binding; sequences stand for … in GC…GCGATTGACAGCGTAGAATGAAGG
[1] = test system: FXR:RXRa (NR concentration 270 nM, RXRa partner concentration 90 nM)
Summary of the method: (§1)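 Antibodies against each partner of ligand-free nuclear receptor dimers (one per run) detected binding on custom Agilent 4×180K protein-binding microarrays after 1 h incubation. The double-stranded probes had 34-nt variable regions carrying direct-repeat seeds, single-nucleotide variants, half-site ablations and random human genomic background sequences. Binding z-scores, from regression-normalized fluorescence, use the random background probes as reference.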

[2] = test system: LXRa:RXRa (NR concentration 270 nM, RXRa partner concentration 90 nM)
Summary of the method: as §1

[3] = test system: LXRa homodimer (NR concentration 270 nM)
Summary of the method: as §1

[4] = test system: LXRb:RXRa (NR concentration 270 nM, RXRa partner concentration 90 nM)
Summary of the method: as §1

[5] = test system: LXRb homodimer (NR concentration 270 nM)
Summary of the method: as §1

[6] = test system: PPARa:RXRa (NR concentration 270 nM, RXRa partner concentration 90 nM)
Summary of the method: as §1

[7] = test system: PPARg:RXRa (NR concentration 180 nM, RXRa partner concentration 90 nM)
Summary of the method: as §1

[8] = test system: PPARg:RXRa 270nM:90nM, anti-RXR (NR concentration 270 nM, RXRa partner concentration 90 nM)
Summary of the method: as §1

[9] = test system: PPARg:RXRa 30nM:10nM, anti-RXR (NR concentration 30 nM, RXRa partner concentration 10 nM)
Summary of the method: as §1

[10] = test system: PPARg:RXRa 90nM:30nM, anti-RXR (NR concentration 90 nM, RXRa partner concentration 30 nM)
Summary of the method: as §1

Sequence	PBM binding z-score [1]	PBM binding z-score [2]	PBM binding z-score [3]	PBM binding z-score [4]	PBM binding z-score [5]	PBM binding z-score [6]	PBM binding z-score [7]	PBM binding z-score [8]	PBM binding z-score [9]	PBM binding z-score [10]
CGAACTAGGTCAAAGGACAGTGAGAGGCGACGTA	4.2	2.38	-0.449	1.41	-0.441	5.65	10.3	8.86	8	9.29
ATATGTAGGTTAGGGACATTCAGAAAGTAGGGAA	0.703	0.638	0.29	0.442	0.526	2.39	3.98	2.82	1.2	2.33
CCTACTGGGCCAAAGGACATTGATTCCAATGCTC	-0.0323	-0.0828	-0.295	-0.127	-0.465	2.62	5.82	6.75	5.26	7.73
ATATGTAGGTTAGGGTCATCCAGAAAGTAGGGAA	5.11	4.21	1.16	4.31	1.44	5.62	8.03	6.66	4.94	6.67
TCTAGTTGGTCGCGGAGGTCACACACGACGGGTA	2.99	3.17	2.21	2.94	0.671	3.61	2.02	3.04	2.94	2.83
TCTCGGAGGACACGAAACGTCAGAGCTCGACATC	0.138	-0.218	-0.617	-0.347	-0.872	-0.13	0.395	0.915	2.04	1.4
ATATGTAGGTGAGGGTCATTCAGAAAGTAGGGAA	3.06	2.59	1.02	3.43	1.43	5.07	7.86	6.55	4.94	6.5
CATACAGGGTCCGCTAGGCCAGAGTAGGGACGGC	-0.192	-0.435	-0.418	-0.869	-0.218	-1.11	0.155	-0.418	-0.876	-0.844
ACTAGTTGGTAAGCTGAGGTCACACACAATTCGG	2.58	3.17	2.68	3.35	0.606	3.57	1.54	1.96	0.653	1.13
CGAAGTAGGTCACCAGGACAGTGAAGAGGTTGGA	3.65	2.69	0.0752	2.07	-0.257	5.34	8.79	7.35	4.81	7.02
CAAACTAGGTCACAGAGGACAAAGTCCGTGCGTA	4.82	3.84	1.45	2.96	0.637	5.52	9.51	7.79	5.58	7.51
CCTTCTGGGCCATTCAGAGGTCATTGATCATATG	2.86	4.26	6.84	3.99	0.742	4.02	1.85	2.79	0.927	2.05
AGTCAAAGTTCAGGACGAGGTACCGTAAAGCACG	3.73	3.6	1.07	1.66	0.243	3.21	4.19	4.86	1.63	3.51
AGTCAAAGTTCAGGACGAGGTCACGTAAAGCACG	6.35	5.87	4.71	4.87	0.736	5.46	6.17	6.26	2.76	4.97
CGACCTAGGTCAAAGGACAGTGAAAGGCGACGTA	5.01	3.27	-0.141	2.32	-0.298	4.33	5.72	5.68	3.14	4.92
ATATGTAGGTTAGGGTCATTTAGAAAGTAGGGAA	4.85	3.93	1.62	4.59	1.67	5.67	7.69	6.54	4.42	6.23
CGAACTAGGACATCCAGGACAGTGAATACATTGA	0.00191	-0.483	0.0183	-0.213	-0.407	0.451	1.35	0.774	0.322	0.462
ATATGTAGGTTAGGGTCATTCAGAAAGTAGGGAA	5.09	4.43	1.52	4.66	1.62	5.61	7.97	6.68	4.41	6.43
CCTACTGGGCCACGAAAGGTCCTTGATTCAGTGA	-0.183	-0.157	-0.498	-0.372	-0.947	1.21	1.24	1.23	-0.391	0.635
ATATGTAGGTTAGTGTCATTCAGAAAGTAGGGAA	1	1.03	0.483	1.41	0.974	3.21	4.15	3.57	1.5	2.8
AATACAGGGACATCGTAGGCCAGAGTACGCACAG	-0.0851	-0.29	0.107	-0.465	0.118	-0.329	1.07	-0.124	0.0369	0.0571
ACTAGTTGCTCAGCTGAGGTCACACACAATTCGG	2.75	2.94	1.75	3.4	0.214	3.4	1.17	1.69	0.448	1.24
CAAACTAGGTCACAGAGGTTAAAGTCCGTGCGTA	5.89	5.17	3.01	4.28	0.562	6.05	9.43	7.64	5.91	7.56
